Compound activity as filed in PubChem BioAssay.
MEKK2wt PB1 HTS = raises or lowers MEK5 binding to wildtype human MEKK2 PB1 domain; Q9Y2U5; hit rate 1.1% among 290,000; binding response (% of control), % at 10 µM; bead flow cytometry, Alexa488-MEK5 binding to MEKK2 WT; actives lie on both sides; AID 1531; in the data active = binding response below about 67% or above about 130%
VLA-4 inh = inhibition in a human VLA-4 binding assay. P13612. VLA-4 expressing cells, ligand binding flow cytometry. inhibition, % (about 7 µM as worked out from the volumes in the protocol). hit rate 0.2% among 330,000. AID 2557; in the data active = inhibition above about 50%
Target sequence (P13612 whole entry, looked up): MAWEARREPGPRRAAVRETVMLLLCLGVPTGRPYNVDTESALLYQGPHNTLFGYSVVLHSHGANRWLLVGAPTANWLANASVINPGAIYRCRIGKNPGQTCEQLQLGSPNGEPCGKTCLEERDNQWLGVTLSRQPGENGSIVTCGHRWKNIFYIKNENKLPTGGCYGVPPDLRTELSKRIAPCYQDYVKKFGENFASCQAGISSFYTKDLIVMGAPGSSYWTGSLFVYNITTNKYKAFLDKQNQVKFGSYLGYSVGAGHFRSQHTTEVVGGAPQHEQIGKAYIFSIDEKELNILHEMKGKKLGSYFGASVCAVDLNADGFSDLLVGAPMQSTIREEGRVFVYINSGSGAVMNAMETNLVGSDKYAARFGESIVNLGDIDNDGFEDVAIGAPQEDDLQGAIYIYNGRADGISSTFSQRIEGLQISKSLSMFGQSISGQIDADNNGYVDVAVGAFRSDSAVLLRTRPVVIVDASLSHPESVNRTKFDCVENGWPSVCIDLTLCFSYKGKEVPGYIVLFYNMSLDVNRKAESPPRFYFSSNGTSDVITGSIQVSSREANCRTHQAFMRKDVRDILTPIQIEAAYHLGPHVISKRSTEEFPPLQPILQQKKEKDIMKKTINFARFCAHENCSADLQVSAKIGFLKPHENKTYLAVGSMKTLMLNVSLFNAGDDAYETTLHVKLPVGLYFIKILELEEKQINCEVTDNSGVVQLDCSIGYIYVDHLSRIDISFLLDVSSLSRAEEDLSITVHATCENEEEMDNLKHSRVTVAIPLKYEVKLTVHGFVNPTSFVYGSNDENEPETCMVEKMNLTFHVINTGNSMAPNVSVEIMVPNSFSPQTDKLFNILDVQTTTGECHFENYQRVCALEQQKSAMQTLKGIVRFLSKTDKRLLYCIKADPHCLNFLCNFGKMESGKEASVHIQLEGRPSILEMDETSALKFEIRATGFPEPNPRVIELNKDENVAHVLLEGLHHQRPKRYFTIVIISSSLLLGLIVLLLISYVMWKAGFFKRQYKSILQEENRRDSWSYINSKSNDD
MEKK3 PB1 HTS = MEKK3-MEK5 PB1 interaction, increase or decrease; binding response (% of control), % at 10 µM; hit rate 1.4% among 290,000; Q99759; bead-based flow cytometry, Alexa488-MEK5 binding to MEKK3; actives lie on both sides; 0 = blocked by unlabeled MEK5, 100 = vehicle;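 active = binding response more than 3 SD above or below the average of its plate-row segment, actives on both sides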;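 also: Alexa488 bead fluorescence after subtracting the streptavidin-only scavenger bead signal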
MEKK2mut PB1 HTS = signal of MEK5 binding to mutant human MEKK2 PB1 domain | bead flow cytometry, Alexa488-MEK5 binding to MEKK2 mutant | AID 1530 | percent response, % at 10 µM | hit rate 0.35% among 290,000; in the data active = percent response above about 24%, passing the limit was not always enough
MEKK2wt confirm = raises or lowers MEK5 binding to wildtype human MEKK2, retest; hit rate 2.4% among 5,900; AID 1892; binding response (% of control), % at 10 µM; shares compounds with MEKK3 PB1 HTS; bead flow cytometry, Alexa488-MEK5 binding to MEKK2 WT; actives lie on both sides; in the data active = binding response below about 16% or above about 210%; inactive = in between
MEKK2mut-MEK5 = signal of MEK5 binding to mutant human MEKK2, retest | AID 1893 | bead flow cytometry, Alexa488-MEK5 binding to MEKK2 mutant | percent response, % at 10 µM | shares compounds with MEKK3 PB1 HTS | hit rate 2% among 5,900; in the data active = percent response mostly above about 71%, no sharp cut-off; inactive = mostly below about 38%;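 also: higher means compound restores mutant binding toward wildtype level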
MEKK3-MEK5 inh = MEKK3-MEK5 PB1 inhibition, single concentration confirmation. shares compounds with MEKK3 PB1 HTS. bead flow cytometry, Alexa488-MEK5 binding to MEKK3; stronger effect = lower value. binding response (% of control), % at 10 µM. hit rate 1.8% among 5,900. AID 1894;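 active = binding response below 72% of control, or above a set upper limit, though filed actives all read lower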
Hits are given with their value; i = inactive; nt = not tested or not shown; [ ] = dose if it differs, or a comment. Rows were chosen to be rich in hits. Some 2.2% of all compounds tested hit in one or more screens of this group.

SMILES	MEKK2wt PB1 HTS	VLA-4 inh	MEKK3 PB1 HTS	MEKK2mut PB1 HTS	MEKK2wt confirm	MEKK2mut-MEK5	MEKK3-MEK5 inh
N#Cc1c2n(c(=S)n(-c3ccccc3)c1=O)CCCCC2	i	i	i	i	nt	nt	nt
COc1ccc(/C=N/NC(=O)c2ccc(O)cc2O)cc1CSc1ccccn1	i	i	136	i	i	i	i
CC1(C)Cc2cccc(OCC(=O)Nc3cccnc3)c2O1	i	i	130.0	i	i	i	i
NC1=NC[C@@H](Cc2ccc(O)cc2)N1CCCCC1CCCCC1	134	i	i	i	i	i	i
Cc1cccc(/C=N/c2sc3c(c2C(=O)OC(C)(C)C)CCN(C)C3)c1O	141	i	i	i	i	i	i
Cc1ccc2c(Cl)c(C)c(N3CCCCC3)nc2n1	i	i	131	i	i	i	i
CC(=O)NC(Cc1cccc(C)c1)C(=O)NC1CCN(c2ncccc2[N+](=O)[O-])CC1 (centres undefined)	i	i	i	i	nt	nt	nt
COc1ccc(Nc2nc(N)nc(CSCCO)n2)cc1	135	i	i	i	i	i	i
Cc1ccc[n+](CC(=O)Nc2c(Cl)cc(Cl)cc2Cl)c1	i	i	68[inhibitor]	i	i	i	i
CN1C(=O)/C(=C/c2ccc(OCc3ccccc3F)cc2)N(C)C1=S	i	i	i	i	nt	nt	nt
CSc1nnc(NC(=O)c2cc(=O)c3cc(C)cc(C)c3o2)s1	i	i	i	i	nt	nt	nt
COc1ccc(N(CC(=O)NC2CCCCC2)C(=O)CCC(=O)Nc2nc(C)cs2)cc1OC	i	i	i	i	nt	nt	nt
CSc1ccccc1NC(=O)CN1CC(C)OC(C)C1 (centres undefined)	i	i	133.0	i	i	i	i
O=c1cc(CSc2ccccc2)nc(-c2ccncc2)[nH]1	i	i	46[inhibitor]	i	i	i	i
COc1ccc(-c2nnn(CC(=O)c3ccc4c(c3)OCCO4)n2)cc1OC	i	i	123	i	i	i	i
CCCOc1ccc(N2C(=O)CC(NCC(=O)OCC)C2=O)cc1 (centres undefined)	nt	i	nt	nt	nt	nt	nt
O=C(O)C1CCCN(S(=O)(=O)c2ccc(Br)cc2)C1 (centres undefined)	18[inhibitor]	i	11[inhibitor]	i	i	i	i
O=C(N/C(=C\c1cccs1)C(=O)N1CCOCC1)c1ccco1	i	i	i	i	nt	nt	nt
O=C(NC1CCCCC1)C1CCCN(S(=O)(=O)c2cccc3cccnc23)C1 (centres undefined)	i	i	129	i	i	i	i
CC(C)OC(=O)/C(=C/c1ccc2c(c1)c1ccccc1n2C)NC(=O)c1ccccc1	i	i	i	i	nt	nt	nt
CCN1CCN(Cc2ccc(NC(=O)c3ccc(C)c(NC(=O)c4cccc(-c5cn[nH]c(=O)c5)c4)c3)cc2C(F)(F)F)CC1	169	i	i	29	i	i	i
N#CCNC(=O)C1c2ccccc2Oc2ccccc21	i	i	i	i	nt	nt	nt
COc1ccc(C2CC(c3cccs3)=NN2c2ccc(C=O)cc2)cc1 (centres undefined)	63[inhibitor]	i	i	i	i	i	i
COCCCNC(=O)c1ccc(Cn2c(=O)c3ccccc3n(Cc3ccc(C)cc3)c2=O)cc1	i	i	125	i	i	i	i
O=C(O)c1ccc(CNCc2cccc(Oc3ccccc3)c2)cc1	i	i	i	i	nt	nt	nt
SMILES	MEKK2wt PB1 HTS	VLA-4 inh	MEKK3 PB1 HTS	MEKK2mut PB1 HTS	MEKK2wt confirm	MEKK2mut-MEK5	MEKK3-MEK5 inh
COc1cc2c(cc1OC)C(c1ccc(-c3ccc(Cl)c(Cl)c3)o1)=NCC2	149	i	i	i	i	i	i
CCOc1ccccc1CN1CCN(Cc2c[nH]c3ccccc23)CC1CCO (centres undefined)	134	i	i	i	i	i	i
O=C(Nc1ccc(Cl)c(C(F)(F)F)c1)c1ccncc1	5.0[inhibitor]	i	2.0[inhibitor]	i	i	i	i
O=C(Nc1cccc([N+](=O)[O-])c1)C1CCN(C(=O)Cc2ccccc2)CC1	i	i	i	i	nt	nt	nt
O=C(CSc1cn[nH]n1)Nc1ccccc1C(F)(F)F	i	i	i	i	nt	nt	nt
Cc1ccc(NC(=O)CN2C(=O)N/C(=C/c3ccc(C)s3)C2=O)cc1	i	i	129.0	i	i	i	i
Cc1onc(-c2ccccc2)c1C(=O)Nc1sc2c(c1C(N)=O)CCC2	2.0[inhibitor]	i	2.0[inhibitor]	i	i	i	i
CN1CCCC(OC(=O)c2ccc(C(C)(C)C)cc2)C1 (centres undefined)	i	i	i	i	nt	nt	nt
NC(=O)c1nn(-c2ccccc2)nc1NC(=O)Cn1nnc(-c2ccccc2)n1	i	i	132	i	i	i	i
Cc1cccc(-n2ncc3c2CCCC3NC(=O)Cc2c(C)noc2C)c1C (centres undefined)	i	i	i	i	nt	nt	nt
CC1(CCc2ccc3c(c2)OCO3)NCCc2c1[nH]c1ccccc21 (centres undefined)	i	i	i	25	i	i	i
COc1ccc(-c2noc(=O)n2Cc2ccccc2F)cc1	i	i	i	i	nt	nt	nt
O=C(Nc1cccc(C(=O)N2CCCc3ccccc32)c1)c1ccccc1	i	i	i	i	nt	nt	nt
COc1cc(CNCCCN2CCOCC2)cc(Br)c1OCc1ccc(Cl)cc1	158.0	i	i	i	i	i	i
Cc1nc2c3cc(F)ccc3n(Cc3ccccc3)c2s1	i	i	155	i	i	i	i
Cc1cc(C(C)(C)C)cc(C)c1COC(=O)c1cccnc1	i	i	i	i	nt	nt	nt
CC(C)CC(=O)N=Nc1c(O)[nH]c2ccccc12	i	i	i	i	nt	nt	nt
COc1ccccc1NC(=O)NCCCl	1.0[inhibitor]	i	5.0[inhibitor]	i	i	i	i
O=C(NCC(O)c1ccccc1)c1ccc(Cl)c(S(=O)(=O)N2CCCC2)c1 (centres undefined)	nt	i	nt	nt	nt	nt	nt
COc1ccc2c(CSc3nnc(-c4cccnc4)n3-c3ccccc3F)cc(=O)oc2c1	i	i	i	i	nt	nt	nt
COc1ccccc1CCN1CCCC(CN(C)Cc2ccc(OCCO)cc2)C1 (centres undefined)	i	i	i	i	nt	nt	nt
CC(=O)c1c[nH]c(C(=O)NCc2cccc(C(F)(F)F)c2)c1	i	i	i	i	nt	nt	nt
O=S(=O)(c1ccc(F)cc1)N1CCN(Cc2nnc(-c3ccccc3)o2)CC1	nt	i	nt	nt	nt	nt	nt
CC1C(=O)Nc2ccccc2N1C(=O)c1ccccc1 (centres undefined)	i	i	i	i	nt	nt	nt
CN(C)CCCN(CCCNC(=O)/C=N/O)Cc1ccccc1	179	i	i	80	i	i	i
